p53null 32C tox = kills p53 null cells at the permissive temperature | Potency, µM (series often up to 46.1 µM), for inactives: top-dose activity change, negative = cytotoxicity, actives largely listed as cytotoxic | H1299-neo p53 null cells, ATP luminescence, 24 h, 32C | actives 0.62% (n = 55,000);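 further: 0% = DMSO only and -100% = full killing by 100 µM tamoxifen; nearly all actives have a fitted effect of over 55% in size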
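Overnight 37C seeding (600 cells/well) of H1299-neo preceded a 24 hr, 32C exposure to compounds up to 46 uM. ATP levels, read by luminescence after 20 min at RT, indicated surviving cells.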
OvCa metastasis = ovarian cancer metastasis inhibition, 3D TME model; SKOV3ip1-GFP adhesion/invasion on 3D omental model, fluorescence; Potency, µM (top dose mostly 45.8 µM), inactives show at the top dose activity change, negative = inhibition, usual class: inhibitors; actives 0.1% (n = 46,000); AID 1963576;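 further: plate controls were DMSO wells for no effect and tomatine positive control wells for full effect; nearly all actives have a fitted effect of over 65% in size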
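Adhesion/invasion was scored as fixed GFP-labeled SKOV3ip1 cell counts (488/509 nm), normalized to DMSO and tomatine controls. Cancer cells in serum-free medium, with four compound doses (0.36-46 umol/L), sat 2 hr at RT then 16 hr at 37 C on a 48 hr fibroblast/mesothelial/ECM culture.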
S16 viability = cytotoxicity in S16 Pmp22-F2sN Schwann cells | S16 Pmp22-F2sN Schwann cells viability, CellTiter-Glo, 24 h | Potency, µM (doses to about 57.5 µM), for inactives: at the highest dose activity change, negative = cytotoxicity, most hits filed as cytotoxic | AID 1508642 | actives 0.48% (n = 43,000); further: nearly all actives have a fitted effect of over 65% in size
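S16 Schwann cells carrying the Pmp22-F2sN reporter, seeded in 1536-well format, were exposed to library compounds for 24 h at 37C. Viability was read as CellTiter-Glo luminescence after 15 min at room temperature.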
PMP22 txn prim = modulators of PMP22 gene transcription in S16 Schwann cells; S16 Pmp22-F2sN Schwann cells (luciferase reporters placed in the Pmp22 gene), FLuc/NLuc coincidence luminescence, 24 h; actives 2% (n = 43,000); Potency, µM (titrated, usually from 57.5 µM), for the others: top-dose activity change, negative = inhibition, usual class: inhibitors; AID 1508649; active means clear falling dose curves in both reporters; inconclusive means both reporters move, but less clearly or upward; inactive means either reporter flat; the % is the NLuc reporter signal
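S16(c9) Schwann cells with FLuc/NLuc coincidence reporter in the Pmp22 3' UTR; compounds pin-transferred, 24 h at 37C. Dual-luciferase read: FLuc first, then NLuc after Stop&Glo, each 10 min at room temperature.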
pS6 MEF inh = mTORC1 pathway inhibition measured by phospho-rpS6. Potency, µM (highest dose often 38.3 µM), for inactives: at the top dose activity change, negative = inhibition, hits mostly inhibitors. AID 493208. Tsc2-/- p53-/- MEF, phospho-rpS6 immunofluorescence/PI, 24 h. actives 0.78% (n = 44,000);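 further: plate controls were DMSO for no effect and rapamycin for full effect; nearly all actives have a fitted effect of over 50% in size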
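Read-out: phospho-S6 Alexa-488 intensity over PI intensity per well, scored as % active cells using thresholds from rapamycin (7.5 nM) and DMSO controls. Tsc2-/-, p53-/- MEFs exposed to compound for 24 h; PI cell count recorded as viability.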
p53null 39C kill = selectivity test: cytotoxicity in p53 null cells, nonpermissive temperature. H1299 p53-null (neo) cells, 39C, ATPlite viability, 24 h. Potency, µM (doses to about 46.1 µM), for the others: top-dose activity, negative = cell killing, actives largely listed as cytotoxic. actives 0.97% (n = 55,000). AID 904;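 further: 0% = DMSO only and -100% = full killing by 100 µM tamoxifen; nearly all actives have a fitted effect of over 50% in size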
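Luminescent ATP signal reported cell survival after H1299 lines (neo, p53 null; or p53 A138V) received up to 46 uM compound and 24 hr incubation at 39C.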
Starred values were filed as active, the others as inactive; i = inactive; ? = inconclusive; . = no result shown. This is a sample that favours compounds with a hit; in the whole collection about 3.1% have one here. Unless noted, the call rests on the fitted dose curve; in most records, active means well fitted curve in the direction sought with a large enough effect; inconclusive means small, poorly fitted or top-dose-only effect, or another doubt; inactive means no such curve, though single readings can be large; an effect the other way counts as inactive or inconclusive. Unless noted, on the % scale 0 is the no-effect control and ±100 the full control effect; potency means the concentration at half of the fitted maximal effect.

SMILES	p53null 32C tox	OvCa metastasis	S16 viability	PMP22 txn prim	pS6 MEF inh	p53null 39C kill
O=C(O)[C@H](CC(=O)N1C[C@@H]2CCCC[C@H]2C1)Cc1ccccc1	.	9%	.	.	.	.
Cc1oc(-c2nc3ccccc3n2C)cc1C(=O)c1ccccc1	6.3µM*	.	.	.	.	11µM*
Nc1nc(=O)n([C@H]2CSC(CO)O2)cc1F (stereo partly specified)	.	4%	.	.	.	.
CCC1CCc2nc3sc(C(=O)Nc4ccc(C)cc4)c(N)c3cc2C1 (stereo unspecified)	-2%	-5%	3%	-16%	18µM*	13%
COc1cc(CCc2cc(NC(=O)c3ccc(N4C[C@@H](C)N[C@@H](C)C4)cc3)n[nH]2)cc(OC)c1	.	-14%	.	.	.	.
CCCN(CCC)CC(O)Cn1cc(/C=C/C(=O)c2ccc(OC)cc2)c2ccccc21 (stereo unspecified)	?	?	?	?	15µM*	?
CCn1c(=N)n(CC(O)COc2ccccc2)c2ccccc21 (stereo unspecified)	-8%	i	10%	?	-3%	15%
O=C(Nc1ccc(OC(F)(F)F)cc1)c1sccc1NCc1ccnc2ccccc12	.	1%	.	.	.	.
Cc1ccc(NC(=O)CSc2c3c(nc4ccccc24)CCCC3)cc1F	73%	-23%	-18%	?	-13%	22µM*
Cc1cc(Nc2nc(N[C@@H](C)c3ccc(F)cc3)c(C#N)cc2F)n[nH]1	.	6%	.	.	.	.
CCOc1ccc(Nc2nc(-c3c(C)nc4ccccn34)cs2)cc1	.	12%	.	.	.	.
CCn1c(-c2nonc2N)nc2cnc(Oc3cccc(NC(=O)c4ccc(OCCN5CCOCC5)cc4)c3)cc21	.	14%	.	.	.	.
N#CC1(c2ccc(NC(=O)c3cccnc3NCc3ccncc3)cc2)CCCC1	.	-15%	.	.	.	.
CCn1c(=NC(=O)c2ccc3c(c2)OCCO3)sc2c(C)ccc(OC)c21	-18%	i	2%	9.2µM*	-19%	?
CCCCS(=O)(=O)c1oc(-c2ccc(F)cc2)nc1S(=O)(=O)c1ccccc1	18µM*	?	4.5µM*	2.4µM*	2.9µM*	?
Nc1cccc(-c2nc3ccccc3[nH]2)c1	-19%	.	.	.	.	-21%
Cc1ccc(-n2nc3c(N4CCC(C(=O)NCCc5ccccc5)CC4)nnc(C)c3c2C)cc1	11%	-14%	28µM*	?	-5%	-28%
COc1cc(-c2nc(SCC(=O)Nc3ccc4c(c3)OCO4)c(-c3ccccc3)[nH]2)cc(OC)c1OC	17%	?	?	-58%	-16%	?
COC(=O)c1ccc(NS(=O)(=O)c2ccc3[nH]c4c(c3c2)CCCCC4)cc1	36%	i	-6%	?	-5%	16µM*
CCCCN(C)CC(O)Cn1cc(/C=C/C(=O)c2ccc(OC)c(OC)c2)c2ccccc21 (stereo unspecified)	?	-22%	-24%	?	?	13µM*
O=C1NC(O)CCN1[C@@H]1O[C@H](CO)[C@H](O)[C@H]1O (stereo partly specified)	.	-15%	.	.	.	.
COc1c(Cl)cc2c([nH]c3cnccc32)c1NC(=O)c1cccnc1C	.	-1%	.	.	.	.
Cc1ccc(S(=O)(=O)c2nc(-c3ccc(F)cc3)oc2N2CCN(c3ccccc3)CC2)cc1	2%	-2%	4%	0%	-8%	5%
CC(C)c1ccc(Nc2c(-c3ccccc3O)nc3cnccn23)cc1	34%	-11%	-9%	?	-25%	25µM*
